Laboratory results from PubChem BioAssay (EPA / NIEHS).
Several values for one entry are separate records, joined by “and”; a condition that tells them apart may be missing. Equal values may be shown once. Some structures have more than one record in an assay (separate samples or runs), and their calls can disagree. Activity calls are given as the source filed them. Rule for the calls: active = hit-call score of the fitted dose curve at least 0.9, where 1 is the maximum; inactive = score below 0.9.

How the values were obtained:
[1] = BSK_KF3CT_SRB: Viability Assessment in the BioMAP Diversity Plus: KF3CT Assay (AID 2283069); conditions: primary human keratinocytes with fibroblasts;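 note: total protein by sulforhodamine B staining as a cytotoxicity measure; fitted for both signal gain and loss against DMSO baseline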
Procedure, shortened: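 Human keratinocyte and foreskin fibroblast co-culture exposed to chemical for 24 h. Total protein measured in parallel cultures by 0.1% sulforhodamine B staining after 10% TCA fixation, read at 560 nm; bidirectional fit relative to DMSO.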

[2] = read-out: TIMP metallopeptidase inhibitor 2 (TIMP2), TIMP2 (gene 7077); assay: BSK_KF3CT_TIMP2: BioMAP Diversity Plus: KF3CT Assay for TIMP metallopeptidase inhibitor 2 (TIMP2) Biomarker Activity (AID 2283071); conditions: primary human keratinocytes with fibroblasts; actives raise or lower the signal
Procedure, shortened: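 Keratinocyte–fibroblast co-culture, 24 h exposure; TIMP-2 ELISA, DMSO-normalised bidirectional fit. Parallel SRB (0.1%, TCA-fixed, 560 nm) total-protein staining gauges cytotoxicity.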

[3] = read-out: Transforming growth factor beta 1 (TGFb1), TGFB1 (gene 7040); assay: BSK_KF3CT_TGFb1: BioMAP Diversity Plus: KF3CT Assay for Transforming growth factor beta 1 (TGFb1) Biomarker Activity (AID 2283072); conditions: primary human keratinocytes with fibroblasts; actives raise or lower the signal
Procedure, shortened: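 Signal changes in either direction, relative to DMSO, define activity here. TGF-b1 is read by ELISA from a human keratinocyte-fibroblast co-culture 24 h post-dose.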

[4] = read-out: C-C motif chemokine 2 (Homo sapiens) (UniProt P13500); assay: BSK_KF3CT_MCP1: BioMAP Diversity Plus: KF3CT Assay for Monocyte Chemoattractant Protein 1 (MCP1/CCL2) Biomarker Activity (AID 2283073); conditions: primary human keratinocytes with fibroblasts; actives raise or lower the signal
Procedure, shortened: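 ELISA readout of MCP-1 after 24 h chemical dosing of a human skin primary co-culture of keratinocytes and foreskin fibroblasts. Activity was fitted in both directions against DMSO.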

[5] = read-out: Matrix Metallopeptidase 9 (MMP9), MMP9 (gene 4318); assay: BSK_KF3CT_MMP9: BioMAP Diversity Plus: KF3CT Assay for Matrix Metallopeptidase 9 (MMP9) Biomarker Activity (AID 2283074); conditions: primary human keratinocytes with fibroblasts; actives raise or lower the signal;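 for AC50: MMP9 protein level quantified by ELISA in the co-culture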
Procedure, shortened: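 Human keratinocyte and foreskin fibroblast co-culture exposed to chemicals for 24 h; MMP9 biomarker measured by ELISA, bidirectional fitting relative to DMSO; cytotoxicity tracked by SRB total protein staining in parallel cultures.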

[6] = read-out: CD40, CD40 (gene 958); assay: BSK_LPS_CD40: BioMAP Diversity Plus: LPS Assay for CD40 Biomarker Activity (AID 2283076); conditions: primary human HUVEC with PBMC; actives raise or lower the signal
Procedure, shortened: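 Cells were dosed, incubated 24 h, then assayed for CD40 by ELISA. Gain or loss of signal was analysed relative to DMSO controls. The culture paired human umbilical vein endothelium with peripheral blood mononuclear cells.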

[7] = read-out: E-selectin (Homo sapiens) (UniProt P16581); assay: BSK_LPS_Eselectin: BioMAP Diversity Plus: LPS Assay for Eselectin Biomarker Activity (AID 2283077); conditions: primary human HUVEC with PBMC; actives raise or lower the signal
Procedure, shortened: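 Primary human vascular co-culture (endothelium plus PBMC) was dosed with chemical, then E-selectin quantified by ELISA at 24 h. Endpoint values derive from bidirectional curve fitting relative to DMSO.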

[8] = read-out: Interleukin-8 (IL8), CXCL8 (gene 3576); assay: BSK_LPS_IL8: BioMAP Diversity Plus: LPS Assay for Interleukin-8 (IL8) Biomarker Activity (AID 2283078); conditions: primary human HUVEC with PBMC; actives raise or lower the signal
Procedure, shortened: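 Readout is IL-8 by ELISA, taken 24 h after compounds were added to LPS-stimulated endothelial/PBMC co-cultures. Both increases and decreases relative to DMSO control were scored through bidirectional fitting.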

[9] = BSK_LPS_SRB: Viability Assessment in the BioMAP Diversity Plus: LPS Assay (AID 2283079); conditions: primary human HUVEC with PBMC;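 note: total protein by sulforhodamine B absorbance as a cytotoxicity measure; measured one day after compound addition; fitted in both directions against DMSO so loss or gain of signal counts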
Procedure, shortened: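 Readout is SRB absorbance at 560 nm (0.1% stain, TCA-fixed parallel cultures) as a total-protein cytotoxicity measure. Cells: primary human umbilical vein endothelium plus peripheral blood mononuclear cells, 24 h after chemical exposure; DMSO served as baseline.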

[10] = read-out: Interleukin-1 alpha (IL1a), IL1A (gene 3552); assay: BSK_LPS_IL1a: BioMAP Diversity Plus: LPS Assay for Interleukin-1 alpha (IL1a) Biomarker Activity (AID 2283080); conditions: primary human HUVEC with PBMC; actives raise or lower the signal
Procedure, shortened: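 ELISA read-out of IL-1 alpha from a human primary vascular co-culture (endothelium plus PBMC) under LPS, sampled 24 hours post-dosing. Activity was fitted in both directions relative to DMSO controls.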

[11] = read-out: Monocyte Chemoattractant Protein-1 (MCP1), CCL2 (gene 6347); assay: BSK_LPS_MCP1: BioMAP Diversity Plus: LPS Assay for Monocyte Chemoattractant Protein-1 (MCP1) Biomarker Activity (AID 2283081); conditions: primary human HUVEC with PBMC; actives raise or lower the signal;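 for AC50: secreted MCP-1 protein quantified by ELISA in culture supernatant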
Procedure, shortened: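 Human endothelial–PBMC co-cultures were dosed with chemical, then LPS-driven MCP-1 levels were quantified by ELISA at 24 h. Activity in either direction was fitted versus DMSO negative control.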

[12] = BSK_LPS_PGE2: BioMAP Diversity Plus: LPS Assay for Prostaglandin E2 (PGE2) Biomarker Activity (AID 2283082); conditions: primary human HUVEC with PBMC; actives raise or lower the signal;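 for AC50: secreted prostaglandin E2 measured by ELISA in LPS-stimulated co-culture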
Procedure, shortened: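 Endpoint derived from bidirectional curve fitting versus DMSO of ELISA-measured PGE2 in LPS-stimulated human primary vascular co-culture (HUVEC with PBMC) harvested at 24 h.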

[13] = read-out: Macrophage colony-stimulating factor (MCSF), CSF1 (gene 1435); assay: BSK_LPS_MCSF: BioMAP Diversity Plus: LPS Assay for Macrophage colony-stimulating factor (MCSF) Biomarker Activity (AID 2283083); conditions: primary human HUVEC with PBMC; actives raise or lower the signal
Procedure, shortened: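 ELISA readout of M-CSF after 24 h compound exposure in a human endothelial/PBMC co-culture. Activity, in either direction, is fitted relative to DMSO vehicle.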

[14] = read-out: Tissue Factor, F3 (gene 2152); assay: BSK_LPS_TissueFactor: BioMAP Diversity Plus: LPS Assay for Tissue Factor Biomarker Activity (AID 2283084); conditions: primary human HUVEC with PBMC; actives raise or lower the signal
Procedure, shortened: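 ELISA signal for cell-surface Tissue Factor (CD142) was read 24 h after compound dosing of an LPS-stimulated human endothelial–PBMC primary co-culture. Gain or loss of signal was scored relative to DMSO.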

[15] = read-out: Tumor necrosis factor (Homo sapiens) (UniProt P01375); assay: BSK_LPS_TNFa: BioMAP Diversity Plus: LPS Assay for Tumour Necrosis Factor alpha (TNFa) Biomarker Activity (AID 2283085); conditions: primary human HUVEC with PBMC; actives raise or lower the signal;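 for AC50: TNFa protein level quantified by ELISA in the co-culture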
Procedure, shortened: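 Primary human vascular co-culture of HUVEC and PBMC; TNFa ELISA 24 h after treatment, analysed as increase or decrease relative to DMSO control.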

[16] = read-out: Vascular cell adhesion molecule 1 (VCAM1), VCAM1 (gene 7412); assay: BSK_LPS_VCAM1: BioMAP Diversity Plus: LPS Assay for Vascular cell adhesion molecule 1 (VCAM1) Biomarker Activity (AID 2283086); conditions: primary human HUVEC with PBMC; actives raise or lower the signal
Procedure, shortened: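 Primary human vascular co-culture (umbilical vein endothelium plus PBMC) stimulated with LPS received chemical; 24 h later VCAM-1 was read by ELISA. Overt cytotoxicity was assessed by sulforhodamine B staining of parallel cultures at the same time point.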

[17] = read-out: CD38, CD38 (gene 952); assay: BSK_SAg_CD38: BioMAP Diversity Plus: SAg Assay for CD38 Biomarker Activity (AID 2283087); conditions: primary human HUVEC with PBMC; actives raise or lower the signal
Procedure, shortened: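 Fluorescence ELISA of cell-surface CD38 served as the read-out, with either increase or decrease fitted against DMSO controls. Cells were a human umbilical vein endothelium plus PBMC co-culture under SEB/TSST-1 stimulation, measured 24 h after dosing.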

[18] = read-out: CD40, CD40 (gene 958); assay: BSK_SAg_CD40: BioMAP Diversity Plus: SAg Assay for CD40 Biomarker Activity (AID 2283088); conditions: primary human HUVEC with PBMC; actives raise or lower the signal
Procedure, shortened: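 Compounds were dosed onto a human primary endothelial–PBMC co-culture, and after 24 h CD40 was quantified by ELISA using a fluorescence signal. Activity in either direction was fitted relative to DMSO.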

[19] = read-out: urokinase plasminogen activator (uPA), PLAU (gene 5328); assay: BSK_KF3CT_uPA: BioMAP Diversity Plus: KF3CT Assay for urokinase plasminogen activator (uPA) Biomarker Activity (AID 2283075); conditions: primary human keratinocytes with fibroblasts; actives raise or lower the signal
Procedure, shortened: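 Primary human keratinocyte/foreskin fibroblast co-culture exposed to chemical; uPA measured by ELISA at 24 h. Bidirectional fit versus DMSO, with parallel SRB total-protein staining for cytotoxicity.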

Measured: AC50

E-selectin (Homo sapiens), sequence (P16581 whole entry, looked up): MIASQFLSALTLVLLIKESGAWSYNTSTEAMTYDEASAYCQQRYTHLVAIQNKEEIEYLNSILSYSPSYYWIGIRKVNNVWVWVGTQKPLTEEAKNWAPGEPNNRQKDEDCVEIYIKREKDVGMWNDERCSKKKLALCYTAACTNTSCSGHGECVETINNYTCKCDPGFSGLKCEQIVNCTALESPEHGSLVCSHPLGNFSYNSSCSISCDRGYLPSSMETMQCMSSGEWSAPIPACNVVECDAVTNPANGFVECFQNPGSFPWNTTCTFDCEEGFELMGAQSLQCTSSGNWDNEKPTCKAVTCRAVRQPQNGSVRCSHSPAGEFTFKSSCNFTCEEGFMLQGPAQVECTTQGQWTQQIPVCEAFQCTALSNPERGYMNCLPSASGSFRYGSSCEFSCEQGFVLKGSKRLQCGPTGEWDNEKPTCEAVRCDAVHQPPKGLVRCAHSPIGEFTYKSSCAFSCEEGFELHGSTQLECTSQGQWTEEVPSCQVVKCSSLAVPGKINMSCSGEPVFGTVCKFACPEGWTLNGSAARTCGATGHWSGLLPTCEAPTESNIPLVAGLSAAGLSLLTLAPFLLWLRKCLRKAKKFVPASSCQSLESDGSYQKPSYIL
Tumor necrosis factor (Homo sapiens), sequence (P01375 whole entry, looked up): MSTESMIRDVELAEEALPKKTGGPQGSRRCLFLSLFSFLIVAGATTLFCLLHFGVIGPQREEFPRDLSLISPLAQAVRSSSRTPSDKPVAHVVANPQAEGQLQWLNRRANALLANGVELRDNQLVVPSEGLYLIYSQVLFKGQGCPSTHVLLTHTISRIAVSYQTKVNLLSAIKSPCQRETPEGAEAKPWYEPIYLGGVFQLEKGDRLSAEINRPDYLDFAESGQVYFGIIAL

c1ccc2c(c1)sc1ccccc12
inactive: [1] | [2] | [3] | [4] | [5] | [6] | [7] | [8] | [9] | [10] | [11] | [13] | [14] | [15] | [16] | [17] | [18]
active: [12] 0.596 µM

CC(O)C(F)(F)C(F)(F)F (stereo unspecified)
active: [14] 5.95 µM
inactive: [1] | [2] | [4] | [6] | [7] | [8] | [9] | [10] | [11] | [12] | [13] | [14] | [15] | [16] | [17] | [18]

CCN(CC)c1ccccc1
inactive: [1] | [2] | [3] | [4] | [5] | [6] | [7] | [8] | [9] | [10] | [11] | [12] | [13] | [14] | [15] | [16] | [17] | [18]

COP(=O)(O)OC
inactive: [1] | [2] | [3] | [4] | [6] | [7] | [8] | [9] | [10] | [11] | [12] | [13] | [14] | [15] | [16] | [17] | [18]

Cc1cccc(N)c1
inactive: [1] | [2] | [3] | [5] | [19] | [6] | [7] | [8] | [9] | [10] | [11] | [12] | [13] | [14] | [15] | [16] | [17] | [18]

O=P(Oc1ccccc1)(Oc1ccccc1)Oc1ccccc1
inactive: [1] | [2] | [3] | [4] | [5] | [7] | [10] | [12] | [14]
active: [6] 23.6 µM | [8] 30.6 µM | [9] 30.6 µM | [11] 30 µM | [13] 32.1 µM | [15] 3.97 µM | [16] 20 µM | [17] 31.7 µM | [18] 25.9 µM

O=C(O)C(F)(OC(F)(F)C(F)(F)C(F)(F)F)C(F)(F)F (stereo unspecified)
active: [8] 18 µM and 12.1 µM | [14] 1.41 µM
inactive: [1] | [2] | [4] | [6] | [7] | [8] | [9] | [10] | [11] | [12] | [13] | [14] | [15] | [16] | [17] | [18]

CCCN(CCC)c1c([N+](=O)[O-])cc(C(C)C)cc1[N+](=O)[O-]
active: [5] 14.6 µM | [6] 31 µM | [7] 30.8 µM | [8] 31.9 µM | [9] 31.2 µM | [10] 31.5 µM | [11] 31.3 µM | [13] 26.2 µM | [15] 35.9 µM | [16] 26.1 µM | [17] 28.6 µM | [18] 30.1 µM
inactive: [1] | [2] | [3] | [4] | [12] | [14]

Cc1ccc([N+](=O)[O-])cc1C
inactive: [1] | [2] | [3] | [4] | [6] | [7] | [8] | [9] | [10] | [11] | [12] | [13] | [14] | [15] | [16] | [17] | [18]

CCCCC(CC)COP(=O)(Oc1ccccc1)Oc1ccccc1 (stereo unspecified)
active: [1] 20 µM | [2] 6.54 µM | [3] 5.46 µM | [19] 4.9 µM | [6] 13.5 µM | [7] 20 µM | [8] 20 µM | [9] 20 µM | [10] 20 µM | [11] 7.43 µM | [13] 8.19 µM | [15] 20 µM | [16] 13 µM | [17] 20 µM | [18] 20 µM
inactive: [4] | [12] | [14]

CCOP(=S)(OCC)SCSc1ccc(Cl)cc1
inactive: [1] | [4] | [7] | [8] | [9] | [11] | [12] | [14] | [15]
active: [2] 0.533 µM | [3] 0.0592 µM | [6] 20 µM | [10] 5.31 µM | [13] 18.7 µM | [16] 13.2 µM | [17] 20 µM | [18] 9.34 µM

CCOP(=S)(OCC)SCS(=O)(=O)CC
inactive: [1] | [2] | [3] | [4] | [19] | [6] | [7] | [8] | [9] | [10] | [11] | [12] | [13] | [14] | [15] | [16] | [17] | [18]

COP(=O)(CCC(=O)NCO)OC
inactive: [1] | [2] | [4] | [6] | [7] | [8] | [9] | [10] | [11] | [12] | [13] | [14] | [15] | [16] | [17] | [18]

Nc1ccc2ccccc2c1
inactive: [1] | [2] | [3] | [4] | [19] | [6] | [7] | [8] | [9] | [10] | [11] | [12] | [13] | [14] | [15] | [16] | [17] | [18]
